# Data reported in PubChem BioAssay AID686978 (National Center for Advancing Translational Sciences (NCATS), 2013).
# In all, about 420,000 compounds went through this assay and about 64,000 (15%) were called active. Inconclusive results (about 27%) are left out. A selection follows. Unmarked numbers belong to inactive results. The call rests on the fitted dose curve; in most records, active means well fitted inhibition curve with a large enough effect; inconclusive means small, poorly fitted or top-dose-only effect; inactive means flat fitted curve, though single readings scatter.
# Experiment: qHTS for Inhibitors of human tyrosyl-DNA phosphodiesterase 1 (TDP1): qHTS in cells in absence of CPT; further: nearly all actives have a fitted effect of over 55% in size
# Settings: DT40 Tdp1-/- hTDP1 cells, no CPT, ATP luminescence, 48 h; activity change, negative = growth inhibition: at 46.2 µM (top of the series)
# Outline: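 Growth kinetics read by CellTiter-Glo luminescence after ≥48 hr at 37 °C. Cells: DT40 Tdp1-/- stably carrying human TDP1, 400 per well, compound exposure in the absence of CPT (DMSO vehicle).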
# On the % scale 0 is the no-effect control and ±100 the full control effect; potency means the concentration at half of the fitted maximal effect.
Structure (SMILES),"activity change, negative = growth inhibition",Potency
CCc1cccc(NC(=O)c2cc(-c3ccccc3)n[nH]2)c1,-13.6%,
COC(=O)c1cc(C(=O)NC(C)C2CC3CCC2C3)cc([N+](=O)[O-])c1 (centres undefined),,20.6 µM (active)
CNC(=S)N/N=C/c1ccc(N2CCOCC2)s1,,3.26 µM (active)
COc1ccc2[nH]c(=O)c(C3c4cc(OC)c(OC)cc4CCN3C(=O)c3ccco3)cc2c1 (centres undefined),-28.5%,
C[C@@H](C(=O)N1CCNCC1)n1cc(CCC(=O)O)nn1,-8.65%,
CCOc1ccc(S(=O)(=O)N2CCN(C(=O)c3oc4ccccc4c3C)CC2)cc1,-29.3%,
Cc1ccc(S(=O)(=O)NCC(=O)N(CC(=O)NCC2CCCO2)c2cccc(F)c2)cc1 (centres undefined),-5.08%,
Cc1ccc(S(=O)(=O)NC2CCCCCC2)cc1,-3.72%,
COc1ccc(Cl)cc1NC(=O)CN1CCN(C(=O)N2CCOCC2)CC1,-16.6%,
Cc1cnc(NC(=O)CSc2c(Cl)cccc2Cl)s1,,13 µM (active)
Cc1ccccc1NC(=O)c1ccccc1,-3.3%,
O=C(CCCN1C(=O)C2C3C=CC(C3)C2C1=O)N1CCN(c2ccccc2)CC1 (centres undefined),2.5%,
COc1cccc(NC(=O)N(C)C[C@@H]2Oc3ncc(Br)cc3C(=O)N([C@@H](C)CO)C[C@H]2C)c1,-25.5%,
Cc1nc(N2CCOCC2)nc2c1CCCC2,-3.14%,
CCCOC(=O)c1[nH]c2c(c1C)C(=O)CC(c1cc(OC)c(OC)c(OC)c1)C2 (centres undefined),,4.61 µM (active)
CSc1nc(C)cc(SC(C(C)=O)C(=O)Nc2ccccc2)n1 (centres undefined),-1.76%,
Cc1ccc(Cn2cc(CN3CC(N4CCN(C)CC4)CS3(=O)=O)nn2)cc1 (centres undefined),-22.6%,
COc1ccc(NC(=O)CCS(=O)(=O)c2cc3c(cc2Cl)NC(=O)CO3)cc1OC,15.1%,
CC(=O)NC1=NN(C(C)=O)C(C)(CCS(=O)(=O)c2ccc(Cl)c(Cl)c2)S1 (centres undefined),-7.08%,
COc1ccc(CNC(=O)C2CC(c3ccc(C(F)(F)F)cc3)=NO2)cc1 (centres undefined),,11.6 µM (active)
COc1ccc(NC(=S)N2CCc3cc(OC)c(OC)cc3C2)cc1,-5.78%,
COc1ccc(C2=NC3(CCCCC3)N(CC(=O)Nc3ccc(C(C)C)cc3)C2=O)cc1,,20.6 µM (active)

Structure (SMILES),"activity change, negative = growth inhibition",Potency
COc1ccc(CC(N)c2csc(NC(=O)Nc3ccc(C(C)C)cc3)n2)cc1 (centres undefined),,6.51 µM (active)
O=C1OC(c2ccc(Cl)cc2)=N/C1=C\c1cccnc1,,16.4 µM (active)
CCOC(=O)c1ccc(NC(=S)N2CCCC2)cc1,0.979%,
COc1ccc(C2CC(=O)n3c(nc4ccccc43)S2)cc1OC (centres undefined),-19.5%,
Cc1cc(CNC(=O)C2CCC(=O)N(CCc3ccc(Cl)cc3)C2)no1 (centres undefined),-5.14%,
Cc1ccc(CCn2c3c(c4ccccc42)CN(C)CC3)cn1,-10.9%,
COc1cc(S(=O)(=O)N2CCN(C(=O)C3CC3)CC2)ccc1NC(C)=O,19.7%,
CC1(C)C(c2cccs2)=[N+]([O-])C2(CCCCC2=O)N1O (centres undefined),-15.3%,
COc1cc(/C=C/C(=O)OCC(=O)NCCCc2ccccc2)ccc1O,-15.4%,
Cc1ccc(S(=O)(=O)CC(=O)NC(C)c2ccccc2)cc1 (centres undefined),2.72%,
O=C(N/N=C/c1cccc(OCc2ccccc2)c1)c1ccc(Br)o1,-15.6%,
Cc1ccnc2nc(C(=O)OCC(=O)N(CC(C)C)CC(C)C)nn12,-5.82%,
CN1CCN(C2=NCCO2)CC1,-3.09%,
COc1ccc(/C=C2/S/C(=N/N=C3\CC4CCC3(C)C4(C)C)NC2=O)cc1 (centres undefined),2.35%,
O=S(=O)(c1ccccc1)N1CCC(c2ccccc2)CC1,-16.2%,
Cc1nn(C)cc1CNC(=O)Nc1ccc(Cl)cc1,-7.86%,
CC(CC(=O)Nc1ccccc1)n1ccnc1 (centres undefined),36.8%,
O=C(Nc1ccc(S(=O)(=O)Nc2nccs2)cc1)c1cccc(S(=O)(=O)N2CCOCC2)c1,15%,
O=[N+]([O-])c1ccc(C(S(=O)(=O)Cc2ccccc2)S(=O)(=O)Cc2ccccc2)cc1,,18.4 µM (active)
CC1(C)CC(=O)C(CC(=O)N2CCC(Cc3ccccc3)CC2)C(=O)C1,-13.8%,
COC(=O)/C(NC(C)=O)=C(\C)c1ccc(Cl)cc1,-13.3%,
O=C(NCc1ccccn1)C1CCN(S(=O)(=O)c2ccc(Br)cc2)CC1,4.5%,

Structure (SMILES),"activity change, negative = growth inhibition",Potency
CC(=O)c1ccc(NC(=O)Cn2c(=O)oc3ccccc32)cc1,-10.3%,
Cn1c(=O)cc(SCC(=O)N2CCCC2)c2cc(Cl)ccc21,-14.8%,
O=C(OC12CC3CC(CC(C3)C1)C2)c1ccc(NCc2cc(O)ccc2O)cc1,,1.64 µM (active)
C(=N/Nc1cc(N2CCOCC2)nc(N2CCOCC2)n1)/c1ccccc1,,20.6 µM (active)
O=C(NCCCN1CCN(C2CCCCC2)CC1)Nc1ccccc1C(F)(F)F,3.23%,
O=c1c(NCc2cccs2)nccn1-c1ccccc1,-12.9%,
CC(NC(=O)Nc1cccc([N+](=O)[O-])c1)c1ccc2c(c1)OCO2 (centres undefined),-18.9%,
O=C(NCCCO)C(=O)Nc1c2c(nn1-c1ccccc1)CSC2,-4.47%,
Cc1noc(COc2ccccc2OCc2onc(C)c2Cl)c1Cl,-14.2%,
CCOc1ccc(N2C(=O)CSC2=NC#N)cc1,3.53%,
CCc1cccc(C)c1NC(=O)CSc1nnc(-c2ccco2)n1N,-2.14%,
C#CCNc1ccc(C(=O)OCC)cc1,-31.1%,
O=C(Oc1ccc(C(=S)N2CCOCC2)cc1)c1ccc(F)cc1,-29.3%,
Cc1ccc(C)c(S(=O)(=O)N2CCN(c3ncnc4sccc34)CC2)c1,,3.66 µM (active)
Cc1cccc([C@H]2[C@@H]3C=CC[C@@H](C)[C@@H]3C(=O)N2Cc2ccccc2)c1,,14.6 µM (active)
COc1cccc(CNS(=O)(=O)c2csc(C(N)=O)c2)c1,1.51%,
Cc1noc(C)c1CSCC(=O)Nc1ccc(Br)cc1Cl,,10.3 µM (active)
Cc1c(OC(C)C(=O)NCC2CCC(C(=O)O)CC2)ccc2c1oc(=O)c1ccccc12 (centres undefined),-23.1%,
Cc1ccc(/C=N/NC(=O)CNC(=O)COc2ccccc2)o1,-24.7%,
C/C(Cc1ccccc1)=N\NC(=O)CNC(=O)c1ccccc1Cl,6.63%,
CCN(CC)CCNC(=O)c1cc(S(C)(=O)=O)ccc1OC,,inactive
CCc1ccccc1OCCSc1nc(-c2cccs2)nc2cc(=O)[nH]n12,-27.3%,

Structure (SMILES),"activity change, negative = growth inhibition",Potency
CCn1cc(C(=O)NCc2ccc(C)cc2)c(=O)c2cc(S(=O)(=O)N3CCc4ccccc4C3)ccc21,,11.6 µM (active)
Cc1cc(=O)oc2c(C(=O)c3ccccc3)c(OCC(N)=O)ccc12,-0.608%,
COc1cccc(N2C(=O)CC(N3CCN(S(=O)(=O)c4ccccc4)CC3)C2=O)c1 (centres undefined),-3.21%,
CCCC1C(c2ccccc2)C(C#N)(C#N)C2(C#N)CC1(N)NC2=O (centres undefined),2.33%,
COc1ccc(CCN2CC(C(=O)NCCN3CCNC3=O)CCC2=O)cc1 (centres undefined),20.6%,
Cc1cccc(/C(N)=N/OC(=O)c2ccccc2Cl)c1,-18.2%,
Cc1ccc2nc(-c3cccc(Br)c3)cc(C(=O)Nn3cnnc3)c2c1,6.51%,
Cc1ccc(C(=O)CSc2nc3ccccc3c(=O)n2N)o1,-39.8%,
CC(C)(C)NC(=O)CSc1nc(-c2ccc(F)cc2)cc(C(F)(F)F)n1,,18.4 µM (active)
Cn1c(=O)c2c(ncn2CC(=O)N/N=C/c2cn[nH]c2-c2ccc(F)cc2)n(C)c1=O,-15.2%,
CC1CCC(N2CC(=O)N(CCC3=CCCCC3)C(c3ccc(F)cc3)C2=O)CC1 (centres undefined),,10.3 µM (active)
Cc1ccc(NC(=O)CSc2nc(CSc3ccc(C)cc3)cc(=O)[nH]2)cc1,-1.55%,
CC(C)CC1C(=O)N(Cc2cn(Cc3ccco3)nn2)CCS(=O)(=O)N1Cc1ccc(-c2ccc(Cl)c(Cl)c2)cc1 (centres undefined),,20.6 µM (active)
CC(NC(=O)C(=O)NN=C1CCC(C(C)(C)C)CC1)c1ccccc1 (centres undefined),4.32%,
O=S1(=O)C[C@@H](N2CCN(CCO)CC2)[C@H](COCc2ccccc2)N1,20.9%,
CCN1CCN(C(=O)C2(NC(=O)Nc3cccc(F)c3)CCCCC2)CC1,-18.3%,
Cn1c(SCC(=O)N2CCCCC2)nc2c(c1=O)SCC2,4.08%,
Cc1nnc(SC(C(=O)Nc2cc(Cl)cc(Cl)c2)c2ccccc2)[nH]c1=O (centres undefined),3.42%,
CCOc1ccc(N(CC(=O)Nc2ccccc2F)S(=O)(=O)c2c(C)[nH]c(=O)[nH]c2=O)cc1,19.9%,
COCC(C)n1c(C)cc(C(=O)CSc2cc(C)c3ccccc3n2)c1C (centres undefined),,16.4 µM (active)
COc1ccc(-c2cc(C(=O)NCc3ccco3)no2)cc1OC,-3.72%,
NNc1cccc(C=Cc2ccccc2)cc1=O,,1.64 µM (active)

Structure (SMILES),"activity change, negative = growth inhibition",Potency
COc1ccc(C(=O)COC(=O)Cn2cnc3c2c(=O)n(C)c(=O)n3C)c(OC)c1,5.14%,
C/C(=C\C(=O)c1ccc(Br)cc1)N1CCCCC1,-24.9%,
Cc1sc2nc(CC(N)=O)[nH]c(=O)c2c1-c1ccccc1,1.96%,
C/C(O)=C\c1nc(=O)c2c(C)cc(C)nc2n1-c1ccccc1,-18.1%,
CCOc1ccc(N(CC(=O)NC2CCCCCC2)S(=O)(=O)c2c(C)[nH]c(=O)[nH]c2=O)cc1,10.1%,
CCOc1[nH]n(-c2ccc(Cl)cc2)c(=O)c1C=Nc1ccc(O)cc1,,5.17 µM (active)
O=C(Cc1c(F)cccc1Cl)Nc1ccc(-n2cnnn2)cc1,-10.1%,
CC(NC(=O)CC1SC(N)=NC1=O)c1ccccc1 (centres undefined),22.5%,
COc1ccc(C(=O)N2CCCC(C(=O)c3ccccc3OC)C2)cc1OC (centres undefined),15.4%,
Cc1ccc(S(=O)(=O)N(Cc2cc3ccccc3[nH]c2=O)CC2CCCO2)cc1 (centres undefined),-12.1%,
COc1ccc(-c2noc(CSc3nc4ccc(C)cc4[nH]3)n2)cc1,,11.6 µM (active)
O=C(CCc1nnc2ccc(NCCCN3CCCC3=O)nn12)NCc1ccccc1Cl,-18.4%,
Clc1ccc(C(Cn2ccnc2)OCc2ccsc2Cl)c(Cl)c1 (centres undefined),,16.8 µM (active)
CN1CCC2(CC1)NC(=O)NC2=O,-11.8%,
COc1ccccc1C(=O)N/C(=C/c1ccc2c(c1)OCO2)C(=O)Nc1cccc(C(=O)O)c1,-8.86%,
COc1cc(-c2nc(-c3ccncc3)no2)cc(OC)c1OC,0.674%,
CC(C)(C)C(=O)OCc1nc(-c2ccc(O)c(O)c2)cs1,,20.6 µM (active)
Cc1ccc(S(=O)(=O)N/N=C(\c2ccccc2)C2CC2)cc1,10%,
COc1cccc(-c2nc(Nc3ccncc3)c3ccccc3n2)c1,,10.3 µM (active)
CC1CN(/C=C/C(=O)C(F)(F)F)CC(C)O1 (centres undefined),-15.9%,
CCOC(=O)[C@]12CCCC=C1N(Cc1ccc(Cl)cc1Cl)C(=O)[C@H](CC(=O)N1CCCCC1)C2,,23.1 µM (active)
